Residue numbers refer to the chain shown, from its start. Whole data set: some 5,800 sequences, median “enrichment r” near 0.54, cut for the highest 2% near 16. This is one part of a sample in which the highest values are shown more often than they occur.

Our source for the binding signal values is publication PMC12136788.

B1: chr5:14398947:14399058:+|CDS|ENSG00000038382|unk|total|mutant (ssRNA)
RNA: GGGAGUUCUACAGUCCGACGAUCCCCAAAAACCUUAAUUCGAAAGGGUCGAGAACGGCAUCUCUUCCUUUUUGAAAUGUCCUCCGUAUUCCGUAAAGAAGUGAAAGAUUCCAGUGGGAGAAGCAAGUACCUUUAUAAAAGCAACAACAGAGGAUUGAGCAUCA
B2: chr1:206903316:206905147:-|three_prime_utr|ENSG00000162894|control|control|control (ssRNA)
RNA: GGGAGUUCUACAGUCCGACGAUCUCUGUGCCCUGAGCAUGGCUCUGCCCCCAGGUCGUCUUGCACACCUUGGCAGCCCCCUGUAGUUGACAGGUAAGCUGUAGGCAUGUAGAGCAAUUGUCCCAAUGCCACUUGCUUCCUUUCCAACAGAGGAUUGAGCAUCA
B3: chr3:31657911:31664018:-|three_prime_utr|ENSG00000144645|control|control|control (ssRNA)
RNA: GGGAGUUCUACAGUCCGACGAUCGGGUUUUUCUUGCUGAGCCCCCAAGACUGGAUAAAUACCAGGCAGGGGAAGGGAUGGACUAGGGCAGCUCGGUUCUGACUCCAGCUUUGGACAAGGCUUCAGGACAGGUUUUCUGCCACACAACAGAGGAUUGAGCAUCA
B4: chr2:190659421:190659522:+|CDS|ENSG00000138386|unk|FALSE|unique (ssRNA)
RNA: GGGAGUUCUACAGUCCGACGAUCAGAGACUGGGUCACAAACCCUGGGCUUUUCAAUCAGCCACUGACUUCCCUUCCUGUCAGUAGCAUACCCAUCUAUAAAUUACCAGAGGGAUCACCAACAUGGCUGGGAAUAUCCUGCAGUCAACAGAGGAUUGAGCAUCA
B5: chr10:16593140:16593241:-|3pUTR|ENSG00000148484|unk|total|mutant (ssRNA)
RNA: GGGAGUUCUACAGUCCGACGAUCUUAUUUUUCUUUUCACUCUCUUUCUAAUGCUUCCCACCUUACCUUUCCGAUUCUUUUGCCCGGUGGGAGAUUGUUAUAAGGUCUUUAAACCAUUUCCAUUUGUUUCUUUAACAUUACCAACAACAGAGGAUUGAGCAUCA
B6: chr5:72207278:72207408:+|3pUTR|ENSG00000131711|msi1_unk|FALSE|overlapping (ssRNA)
RNA: GGGAGUUCUACAGUCCGACGAUCAGAGAACAAUGACCUCAUUUUAUUUUCUAUGUUAGUUAUUUAUUUCAAAAUUAACAUUUUAGUUGAUUUUUGUCUGAUAAGUCUAUGUUUUGCACUGCUAACUAUGAUGAGGGUUUAAAACAACAGAGGAUUGAGCAUCA
B7: chr7:137014887:137014989:+|CDS|ENSG00000181072|unk|FALSE|unique (ssRNA)
RNA: GGGAGUUCUACAGUCCGACGAUCGCUACUUGGCUACUGAUUAGAGAACGCAAAAUGAAUAACUCAACAAACUCCUCUAACAAUAGCCUGGCUCUUACAAGUCCUUAUAAGACAUUUGAAGUGGUGUUUAUUGUCCUGGUGGCUCAACAGAGGAUUGAGCAUCA
B8: chr1:204554719:204554820:+|3pUTR|ENSG00000198625|unk|FALSE|unique (ssRNA)
RNA: GGGAGUUCUACAGUCCGACGAUCAAGUACUUUCUUUUGACAGAAAUUUUCAUUCUGCUUGCCAUUGCUAUAUUCUCCCUUUAUAGGAGCCAUUGGAUUUCUUUCCUUUUGUGGGAAAUGUCCCAUUAGCAUUUUCAGAUCUUUCAACAGAGGAUUGAGCAUCA
B9: chr8:41263181:41263319:-|3pUTR|ENSG00000104332|msi1|total|mutant (ssRNA)
RNA: GGGAGUUCUACAGUCCGACGAUCCUUAAGUGAUUUGCCUGUAAUUUUGGAUGAUUAAAAAAUGUGUAUAUAUAUCCGCUAAUCCGAAAUAUUCUACUUCUCUGUUGUCAAACUGAAAUUCAGAGCAAGUUCCUGAGUGCGUGGCAACAGAGGAUUGAGCAUCA
B10: chrX:120258281:120258382:+|3pUTR|ENSG00000177485|msi1|FALSE|bound_elsewhere (ssRNA)
RNA: GGGAGUUCUACAGUCCGACGAUCUGUACAAUCUUCCCUGUCAUGACUUUAAGUUCUACUUUUCAUUAACCAUGGCCUGAUAUUAGUUCUUAGAGCUUCUUGUGGCAAAAAUAAAAUGAUUUAAUUCUGAUGUUUGAGUGCGUGCAACAGAGGAUUGAGCAUCA
B11: chr10:17237356:17237519:+|3pUTR|ENSG00000026025|msi1_unk|total|mutant (ssRNA)
RNA: GGGAGUUCUACAGUCCGACGAUCAGACCGAUUUGGAACCGGAAUAAGCUCCCGUUCUUAACAACCGACACUCCUACAAGAUUCCGAAAAAAGUUUACAACAUAAUCCCGUUUACAGAAAAAUCUUGUGCCCGAAUACUUUUUACAACAGAGGAUUGAGCAUCA
B12: chr8:41263181:41263319:-|3pUTR|ENSG00000104332|msi1|FALSE|unique (ssRNA)
RNA: B9 RNA with C75U, C76A, C83U, C84A
B13: chr12:76028832:76028933:-|3pUTR|ENSG00000139289|msi1|FALSE|unique (ssRNA)
RNA: GGGAGUUCUACAGUCCGACGAUCAAAGGAAAAGACUGGAUAAACACAGGAUUUUCAGUAAGAAAACAACCCCAGUCUUGUCUUAGAAGCCACUUGUUGAGGAGUCUGUUGGGGGAAAAAAGAGGAUAUGCUUUUAAAGGUAGACAACAGAGGAUUGAGCAUCA
B14: chr6:117694021:117694122:+|CDS|ENSG00000153989|msi1|total|mutant (ssRNA)
RNA: GGGAGUUCUACAGUCCGACGAUCGCUGUCUCCGGAAGAUGGAAAAGCAGAUAUUGUAAGAGCUGCUCAGGACUUUUGCCAGUCCGCCGCCCAGAAGCAAAAGAGACCCACAGAUUUGGAUGCCGAUACGUCCGCCAGUUUACUCAACAGAGGAUUGAGCAUCA
B15: chr6:105096826:105097152:-|3pUTR|ENSG00000112276|msi1|FALSE|unique (ssRNA)
RNA: GGGAGUUCUACAGUCCGACGAUCACUUGCAACCUAGUUUUAAAAUACAUGAGGAUUUUAUGAAAGCUUUAUACAGACAUUUAUAGGAAACUCAUUCUUUGAUUUUAGGUGCCAUUUAAAUUGAUAACACUUACUUUAUAAAAACAACAGAGGAUUGAGCAUCA
B16: chr6:117694021:117694122:+|CDS|ENSG00000153989|msi1|FALSE|unique (ssRNA)
RNA: B14 RNA with C83U, C84A, C86U, C87A, C122U, C123A, C131U, C132A
B17: chr10:17237356:17237519:+|3pUTR|ENSG00000026025|msi1_unk|FALSE|overlapping (ssRNA)
RNA: GGGAGUUCUACAGUCCGACGAUCAGAUAGAUUUGGAAUAGGAAUAAGCUCUAGUUCUUAACAACCGACACUCCUACAAGAUUUAGAAAAAAGUUUACAACAUAAUCUAGUUUACAGAAAAAUCUUGUGCUAGAAUACUUUUUACAACAGAGGAUUGAGCAUCA
B18: chr1:62654060:62654161:-|CDS|ENSG00000116641|unk|FALSE|unique (ssRNA)
RNA: GGGAGUUCUACAGUCCGACGAUCCUUGUUUUCUACCCAUCUCUUAUCCCAACUUUUUACAAAGGUGCCCCUUACCGAAGCAGUAGAUCCAGUGGAUUUGGAAGAUUACCUCAUUACUCAUCCUUUGGCUGUGGAUUCUGGGCCCAACAGAGGAUUGAGCAUCA
B19: chr8:86558718:86558819:+|3pUTR|ENSG00000085719|unk|total|mutant (ssRNA)
RNA: GGGAGUUCUACAGUCCGACGAUCCUGUUGUUGUUUUUGUUUACUUUCAUAUGAUGAAAAUGCUGUGUUUAAGUGUUUGUCAACCGGAAGAAUGGAAAACUGUUGGGAUGAUGUGGUUUGCAGGUUGCUGUGCCUGAUUCACAGCAACAGAGGAUUGAGCAUCA
B20: chr13:20822168:20822271:-|CDS|ENSG00000132953|unk|FALSE|unique (ssRNA)
RNA: GGGAGUUCUACAGUCCGACGAUCUCGAAAAAUCAGAGAAGAUUCAGAUAUGGCACAAGAUUCUCUGCAGUGCCUUGCCCAGUUAGCUUCUCUUCAUGGACCCAUCUUCCCAGAUGAAGGAUCACAAGUUGAUUAUCUAGCACACAACAGAGGAUUGAGCAUCA
B21: chr21:43758806:43758907:+|3pUTR|ENSG00000160209|msi1|FALSE|unique (ssRNA)
RNA: GGGAGUUCUACAGUCCGACGAUCACUUUCUUAAUCCAGUUUUUCAAACUUCUCCCUGUAGACCGUAAGGAUGAAUUCCACAAUAGGAUCCUUUUUAAAAUCGAUUUUAAAUUGUUGCCUAGUCCUGCCAAGGUUAUUAUGUGCCAACAGAGGAUUGAGCAUCA
B22: chr14:21351797:21351898:-|3pUTR|ENSG00000092201|msi1|FALSE|unique (ssRNA)
RNA: GGGAGUUCUACAGUCCGACGAUCGAGGAAGGCUCAAAGGAGUCAACAUUUAUAUCUGGAAGGGACAAGUCAUGCCUUGGGCCUAGAAUACCCUGAUGAGAAAAGAGAAGAGGAAGGGAGGCCAUAUCUACAACACAGCCUCUCCAACAGAGGAUUGAGCAUCA

The target of this experiment is MSI1 full-length (mouse, UniProt Q61474 1-362). Kind of experiment: nsRBNS (natural sequence RNA bind-n-seq); RBNS binding buffer (assumed for nsRBNS): 25 mM Tris pH 7.5, 150 mM KCl, 3 mM MgCl2, 0.01% Triton X-100, 500 ug/ml BSA, 20 U/ml SUPERase-In, 4 C; UNK is unkempt and MSI1 is Musashi-1; names of the RNAs are library labels; protein concentration not given here; high values mean tight binding.
Chain of MSI1 full-length (Q61474 whole entry): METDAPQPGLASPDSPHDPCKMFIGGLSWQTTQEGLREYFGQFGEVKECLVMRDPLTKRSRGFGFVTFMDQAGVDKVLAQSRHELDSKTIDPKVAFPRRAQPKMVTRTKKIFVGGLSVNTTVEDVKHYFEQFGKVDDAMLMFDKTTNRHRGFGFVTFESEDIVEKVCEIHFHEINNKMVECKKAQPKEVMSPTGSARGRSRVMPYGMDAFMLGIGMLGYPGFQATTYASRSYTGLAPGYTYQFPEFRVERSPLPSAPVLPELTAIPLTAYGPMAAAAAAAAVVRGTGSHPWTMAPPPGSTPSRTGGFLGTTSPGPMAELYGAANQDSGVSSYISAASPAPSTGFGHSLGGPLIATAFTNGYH
For B1, the binding signal is 0.383 enrichment R. Under B2 stands 0.397 enrichment R; under B3, 0.515 enrichment R; under B4, 0.584 enrichment R. Turning to B5, the binding signal turned out to be 1.23 enrichment R. As to B6, the binding signal came out at 1.11 enrichment R. The figure for B7 is 0.188 enrichment R; for B8 it is 0.583 enrichment R; for B9 it is 0.429 enrichment R.

Molecule B10 gave a binding signal of 0.662 enrichment R. B11 came in with a binding signal of 0.307 enrichment R. B12 displayed a binding signal of 21.3 enrichment R. The figure for B13 is 0.854 enrichment R; for B14 it is 0.409 enrichment R; for B15 it is 1.13 enrichment R. Under B16 stands 17.5 enrichment R. B17 came in with a binding signal of 20.9 enrichment R. The figure for B18 is 0.626 enrichment R; for B19 it is 0.342 enrichment R; for B20 it is 0.341 enrichment R.

Turning to B21, the binding signal was found to be 0.936 enrichment R.

In turn, B22 had a binding signal of 0.748 enrichment R.
